AddAB inh: growth inhibition of E. coli expressing H. pylori AddAB, primary screen, AddAB inhibitor project, absorbance. inhibition, % at 11.9 µM. 0.29% of 330,000 active; in the data active means inhibition above about 12%;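 further: 0% = vehicle wells of infected cells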
AI-2 QS modul: Vibrio harveyi AI-2 quorum sensing modulators, primary screen, JMH597 strain, luminescence/OD600 ratio; Vibrio harveyi JMH597 AI-2 luminescence/OD600 ratio, 9 h; hits give low values; strain lacks LuxN and CqsS sensors; 0 = neutral-control median; 0.4% of 300,000 active; activity change, % at 7.5 µM; in the data active means activity change below about -75%, passing the limit was not always enough; inconclusive means no clear call, values can overlap the other calls;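 further: luminescence divided by OD600 gain over 9 h not by final OD600 alone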
E coli growth-1: E. coli growth inhibition, primary screen, OD600 | Escherichia coli growth, 23 h; hits give low values | OD600 absorbance (test concentration not listed) | 0.21% of 330,000 active;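 active means OD600 absorbance below the run mean of sample wells minus 3.6 SD, in any replicate, cut at about 0.56 in these data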
phage Ecoli inh: growth loss of phage-infected E. coli, primary screen, RecBCD inhibitor project, absorbance, with phage, HTS | inhibition, % at 11.9 µM | 0.26% of 360,000 active; in the data active means inhibition above about 11%
Tat transport: E. coli Tat export inhibitors, primary screen, MC4100, TorA-mCherry reporter, fluorescence, single point; 0.036% of 340,000 active; inhibition, % at 10 µM;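 active means mean replicate inhibition at least 50% and at least half of replicates individually reaching 50%; inconclusive means only one of the two criteria met; inactive means neither criterion met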;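 further: exported cargo escapes ClpAP degradation while cytoplasmic cargo is degraded and loses fluorescence; 0% = median of neutral control wells and 100% = median of NaSCN control wells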
E coli growth-2: E. coli V3065 growth inhibition, primary screen, counter-screen for AddAB inhibitor project, absorbance, OD600; 18 h; inhibition, % at 11.9 µM; 0.27% of 330,000 active;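 active means inhibition above the campaign's mean inhibition across all tested compounds plus 3 SD, cut at about 9.9% in these data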;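 further: uninfected addAB+ strain grown without phage in ampicillin broth; 0% = DMSO wells and 100% = ciprofloxacin 0.95 µg/ml wells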
AddAB confirm: growth loss of phage-infected E. coli expressing H. pylori AddAB, confirmation, AddAB inhibitor project, absorbance, E. coli V3065, T4 phage, triplicate; 64% of 880 active; shares compounds with AddAB inh; AID 488942, 2010; inhibition, % at 11.9 µM; OD; T4 phage with gene 2 nonsense mutations;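 active means mean inhibition above a set limit taken from the earlier primary screen, cut at about 13% in these data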;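 further: higher means less bacterial growth since AddAB block lets phage replicate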
RecBCD counter: growth loss of RecBCD+ E. coli with mutant T4 phage, counter-screen for AddAB inhibitor project, absorbance, V66 E. coli. OD growth. 73% of 880 active. shares compounds with AddAB inh. inhibition, % at 11.9 µM;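 active means mean inhibition above the mean of solvent-only control wells plus 3 SD, cut at about 4% in these data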;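 further: optical density read after an 18 h incubation at 37 °C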
Bact viability: bacterial viability inhibition counter-screen, confirmation, counter-screen for AddAB inhibitor project, absorbance; inhibition, % at 11.9 µM; 35% of 880 active; AID 488956, 2010; shares compounds with AddAB inh; absorbance (AddAB counterscreen); in the data active means inhibition above about 25%
Active calls of the source: *; ? = inconclusive; . = no result shown. Rows were chosen to be rich in hits. Some 0.79% of all compounds tested hit in one or more screens of this group.

SMILES | AddAB inh | AI-2 QS modul | E coli growth-1 | phage Ecoli inh | Tat transport | E coli growth-2 | AddAB confirm | RecBCD counter | Bact viability
O=C(NNC(=O)c1cc(Br)ccc1O)c1csc(N2CCOCC2)n1 | 37* | . | . | . | -3 | 33* | 27* | 27* | 27*
COc1ccc(CNC(=O)C2CCN(S(=O)(=O)c3cccc4cccnc34)CC2)cc1 | 14* | 9 | 0.69 | 3 | 3 | 2 | -6 | 0 | -3
O=C(Nc1ccc2oc(-c3ccccc3)nc2c1)c1cc(-n2cnnc2)ccc1Cl | 95* | 4 | 0.69 | 1 | 1 | 65* | 4 | -1 | -2
Cc1ccc(NC(=O)COC(=O)C2CCN(c3ccc(C(F)(F)F)cn3)CC2)cc1C | 96* | . | 0.71 | 6 | 9 | 53* | -4 | -2 | -3
O=C(COC(=O)c1ccccc1NC(=O)c1ccco1)NCC1CCCCC1 | 97* | 12 | 0.68 | 0 | -6 | 98* | -2 | 2 | 0
CC=C(C)C(=O)Nc1cccc(C2=NOC3(C2)CC(C(N)=O)N(C(=O)c2ccc(Cl)cc2)C3)c1 (configuration not stated) | . | . | 0.68 | . | . | . | . | . | .
CCOc1cc(C=NNC(=O)c2ccc(NC(=O)C(C)(C)C)cc2)ccc1OC(=O)c1ccc(C)cc1 | . | . | 0.72 | . | . | . | . | . | .
CC1C(C#N)=C(N)OC2=C1C(=O)CC(c1ccccc1)C2 (configuration not stated) | 97* | 0 | 0.69 | 1 | 4 | 73* | 0 | 1 | -1
CCOC(=O)N1CCN(c2c(NCCCN3CCCCCC3)c(=O)c2=O)CC1 | 12* | 4 | 0.75 | 3 | -2 | 5 | 0 | 1 | -2
O=C(/C=C/c1ccccc1Cl)c1ccccc(=O)c1O | 15* | 19 | 0.66 | 3 | -3 | 9 | 8 | 8.3* | 5
CC(C)(C)C(=O)Nc1ccc(Sc2ccc([N+](=O)[O-])cc2)cc1 | 2 | -3 | 0.72 | 2 | 10 | -1 | . | . | .
CCn1cc(C(=O)OCC(=O)N(C)Cc2ccccc2)c(=O)c2ccc(C)nc21 | 98* | 10 | . | 2 | -1 | 95* | -3 | -1 | -1
Cc1ccc2nc(NN=Cc3ccc([N+](=O)[O-])o3)nc(-c3ccccc3)c2c1 | . | . | 0.79 | . | . | . | . | . | .
c1ccc2nc(-c3ccc(N4CCOCC4)cc3)ccc2c1 | 40* | -4 | 0.68 | 4 | -1 | 43* | -4 | -1 | -4
Cc1cc2ncn(N=Cc3ccc([N+](=O)[O-])o3)c2cc1C | . | . | 0.57 | . | . | . | . | . | .
CCN(CC)C(=NS(=O)(=O)c1ccccc1C)c1ccccc1 | . | . | 0.7 | . | . | . | . | . | .
Nc1ccc2ncccc2c1N | -2 | . | 0.66 | 2 | 4 | -5 | . | . | .
CCOCCn1c(CN(C)Cc2ccccc2)nc2c1c(=O)n(C)c(=O)n2C | 100* | 15 | 0.74 | 4 | -14 | 100* | -5 | -1 | -4
COc1ccccc1C/C(N)=N/OC(=O)c1cccs1 | 1 | 21 | 0.71 | 5 | 21 | 1 | . | . | .
CCOCCCn1c(SC(C(=O)Nc2cc(C)ccc2C)c2ccccc2)nnc1-c1ccc(Cl)cc1 (configuration not stated) | 33* | 18 | 0.78 | 1 | -3 | 68* | 2 | -1 | -3
Cn1c(=O)c(C(=O)CCl)c(N)n(Cc2ccccc2)c1=O | 2 | 15 | 0.67 | 3 | -9 | 1 | . | . | .
Cc1ccc(C)c(/C=C/C(=O)c2ccccc(=O)c2O)c1 | 15* | 15 | 0.67 | 8 | -1 | 12* | 2 | 6.5* | -1
CCN1C(=O)C(=CN2CCCc3ccccc32)SC1=S | . | . | 0.66 | . | . | . | . | . | .
CC(C(=O)Nc1ccc2ccccc2c1)C1C[C@@]1(C)C(NC(=O)OCc1ccccc1)c1ccccc1 (some centres not stated) | . | . | 0.67 | . | . | . | . | . | .
NCCCn1c(C(=O)c2cc(Cl)c(N)c(Cl)c2)c2ccc(C(F)(F)F)cc2[n+]1[O-] | 4 | 5 | 0.61 | 5 | -5 | -1 | . | . | .
SMILES | AddAB inh | AI-2 QS modul | E coli growth-1 | phage Ecoli inh | Tat transport | E coli growth-2 | AddAB confirm | RecBCD counter | Bact viability
O=C(Nc1cccc([N+](=O)[O-])c1)c1cccc(C(=O)Nc2cccc([N+](=O)[O-])c2)c1 | -2 | 14 | . | 2 | -4 | -3 | . | . | .
c1ccc(N2CCN(Cc3ccnc4ccccc34)CC2)cc1 | -1 | 48 | 0.64 | 1 | 8 | 0 | . | . | .
COC(=O)c1cc(S(=O)(=O)NCc2ccc(F)cc2)cn1C | 15* | 4 | 0.74 | 2 | -1 | 5 | -1 | 1 | -2
O=C(Nc1ccccc1O)c1ccccc1O | 24* | 4 | 0.48* | 9 | 2 | 13* | 5 | 8.2* | -1
O=c1[nH]c(/C(=N\O)c2ccccc2)no1 | 16* | 22 | . | 10 | -31 | 18* | 25* | 4.3* | 21
CC(O)C1CNC(=O)C(=O)N1CCc1cccc2ccccc12 (configuration not stated) | . | . | 0.68 | . | . | . | . | . | .
CCOC(=O)/C=C/C(=O)OCC(=O)Nc1cccc(Cl)c1Cl | 97* | 22 | 0.65 | 4 | -28 | 76* | -1 | 0 | -4
COC(=O)[C@@]1(Cc2ccc(F)cc2)C2c3cc(C(=O)N(C)C)n(CCSCCO)c3CC2CN1C(=O)c1ccccc1 (some centres not stated) | . | . | 0.62 | . | . | . | . | . | .
COc1c(OC)c(O)c2c(=O)c(O)c(-c3ccccc3)oc2c1OC | 7 | 24 | 0.65 | 5 | 2 | 1 | . | . | .
O=C(NCCSc1c[nH]c2ccccc12)c1ccco1 | 81* | 9 | 0.71 | 2 | -9 | 27* | -1 | 2 | 1
CC1CCN(C(=O)CCC(=O)N2CC(C)Oc3ccccc32)CC1 (configuration not stated) | 99* | 1 | 0.73 | 3 | -10 | 32* | -3 | 1 | -2
COc1ccc(S(=O)(=O)N2CCOC2CNC(=O)C(=O)NCCc2ccccc2)cc1C (configuration not stated) | 43* | 12 | 0.81 | 4 | -12 | 15* | 0 | -1 | -2
COc1ccc2[nH]c3c(c2c1)CCNC3c1ccc([N+](=O)[O-])o1 (configuration not stated) | 41* | 36 | . | 4 | 5 | 10* | 14* | 3 | 1
Cc1ccnc2c1ccc1c(C)ccnc12 | 39* | . | 0.28* | . | 8 | 37* | 70* | 25* | 20
COc1ccc(CNC(=S)Nc2cccc(C)c2)cc1 | 1 | -51 | 0.72 | 0 | -4 | 0 | . | . | .
O=C(NN=CC1=C(N2CCOCC2)/C(=C\c2ccccc2)CC1)Nc1ccccc1 | . | . | 0.74 | . | . | . | . | . | .
